Hits are enriched below; roughly 3.3% of the tested compounds scored in any of these assays.
HCV inh: inhibitors of hepatitis C virus infection. Huh7.5.1 HCVcc-Cre infection, luciferase reporter, 44 h. Potency, µM (doses to about 41.8 µM), for inactives: at the top dose activity change, negative = inhibition, usual class: inhibitors. 340,000 tested, 3.4% active. AID 651820; further: on the % scale 0 is the no-effect control and ±100 the full control effect
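Antiviral activity was scored by luciferase reporter output from cells infected with HCVcc-Cre (~0.5 moi) in presence of compound, 44 h infection period, cells seeded 1,000/well 4 h prior.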
Vaccinia mCherry: vaccinia inhibition (mCherry reporter). Vaccinia virus mCherry reporter infection, fluorescence. AID 720579. Potency, µM (highest dose often 36.5 µM), inactives show at the highest dose activity change, negative = inhibition, most hits filed as inhibitors. 310,000 tested, 0.63% active; calls by dose curve; tested in A549 cells; further: on the % scale 0 is the no-effect control and ±100 the full control effect; nearly all actives have a fitted effect of over 35% in size
Vaccinia Venus: inhibitors of vaccinia virus (Venus reporter); Vaccinia virus Venus reporter expression, fluorescence; Potency, µM (highest dose often 36.5 µM), for inactives: at the highest dose activity change, negative = inhibition, hits mostly inhibitors; 330,000 tested, 0.46% active; calls by dose curve; tested in A549 cells; further: on the % scale 0 is the no-effect control and ±100 the full control effect; nearly all actives have a fitted effect of over 30% in size
HCV inh confirm: HCV inhibition, cherry-pick confirmation. shares compounds with HCV inh. Potency, µM (doses to about 41.8 µM), for the others: top-dose activity, negative = inhibition, hits mostly inhibitors. HCVcc-Cre infectious virus cell assay, luciferase, inhibition. 640 tested, 78% active; further: nearly all actives have a fitted effect of over 80% in size
HCV cytotox: host cell cytotoxicity counter-screen for HCV inhibitors. AID 720576. HCV host cell line cytotoxicity counterscreen. Potency, µM (doses to about 41.8 µM), without a hit: top-dose activity change, negative = cytotoxicity, actives largely listed as inhibitors. shares compounds with HCV inh. 640 tested, 22% active;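 further: 44 h compound exposure; on the % scale 0 is the no-effect control and ±100 the full control effect; nearly all actives have a fitted effect of over 55% in size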
* hit, by the source's call; i = inactive; ? = inconclusive; . = not tested or not shown; [ ] = another dose, or the depositor's remark. Unless noted, the call rests on the fitted dose curve; in most records, active means well fitted curve in the direction sought with a large enough effect; inconclusive means small, poorly fitted or top-dose-only effect, or another doubt; inactive means no such curve, though single readings can be large; an effect the other way counts as inactive or inconclusive. Potency means the concentration at half of the fitted maximal effect.

SMILES	HCV inh	Vaccinia mCherry	Vaccinia Venus	HCV inh confirm	HCV cytotox
CCOc1cc(CNCCO)ccc1OCC(=O)NC(C)(C)C	-4%	-12%	2%	.	.
COc1ccc(C(=O)Nc2nc(-c3cccs3)cs2)cc1	?	-21%	-28%	22µM*	0.0025µM*
O=C(CSc1ncc(S(=O)(=O)c2ccc(Br)cc2)c(=O)[nH]1)NCc1ccc(Cl)cc1	.	3%	5%	.	.
C=CCn1c(-c2cccs2)nc2ccccc21	?	.	-20%	-28%	-35%
COc1cc2c(cc1NC(=O)COC(=O)/C=C/c1ccc([N+](=O)[O-])cc1)oc1ccccc12	?	.	.	?	23%
O=C(O)c1cc(-c2cccnc2)nc2ccc(Br)cc12	16%	.	.	.	.
O=C(N/N=C/c1ccc[nH]1)c1ccc(Cl)cc1	5µM*	-8%	-8%	14µM*	14µM*
COc1ccccc1CC(=O)Nc1ccc(-c2noc(COc3ccc(Br)cc3)n2)cc1	-26%	.	.	.	.
CN1CCN(CC(=O)NC(=O)NC2CCCCC2)CC1	11%	.	.	.	.
Cc1cc(N2CCOCC2)nc2ccc(NC(=O)CCC(=O)N3CCN(c4ccccc4)CC3)cc12	?	?	-5%	.	.
CC1=C(/C=C/C(C)=C/C=C/C(C)=C\CO)C(C)(C)CCC1	.	-19%	-13%	.	.
CCNc1nc(NCc2ccc(F)cc2)c2cnn(C)c2n1	.	-22%	-12%	.	.
CC(NC(=O)C(C)N1c2cccc3cccc(c23)S1(=O)=O)c1ccccc1 (stereo not given)	-7%	-17%	-17%	.	.
COc1ccc(CC(=O)Nc2cccc(-c3nnc(-c4ccc(C)cc4)o3)c2)cc1OC	3.2µM*	-12%	-3%	6.3µM*	-27%
O=C(NCC1CCCO1)c1cc2c([nH]c3ccccc32)c(-c2cccc(Br)c2)n1 (stereo not given)	2µM*	?	?	14µM*	37%
O=C(Nc1ccc2c(c1)nc1n2CCN(Cc2ccccc2)C1)NC1CCCCC1	-17%	-3%	-3%	.	.
NS(=O)(=O)c1ccc(CCNc2nc3c(-c4cccc(F)c4)nnn3c3ccccc23)cc1	1.4µM*	-13%	1%	7µM*	-16%
CCN(CC)C(=O)c1nn(Cc2ccccc2)c(=O)c2ccccc12	4%	.	.	.	.
COc1ccc(CNc2ncnc3c2[nH]c2cc(OC)c(OC)cc23)cc1	?	-12%	-17%	.	.
O=C(Nc1ccc(/C=C/c2nc3ccccc3o2)cc1)c1c(F)cccc1F	5.6µM*	.	?	4.4µM*	-32%
Cc1cnc2ccc3ccccc3c2c1C	.	-12%	-18%	.	.
CC1=C(C)/C(=N/OC(=O)c2cccc([N+](=O)[O-])c2)C=CC1=O	7.1µM*	.	.	31µM*	31µM*
C=CCc1c(C)c(C#N)c2nc3ccccc3n2c1N1CCCCC1	?	i	1%	.	.
O=c1c2ccccc2nc(N2CCN(c3cccc(Cl)c3)CC2)n1-c1ccccc1	.	-25%	-22%	.	.
COc1ccc(CCNc2cc(N3CCN(C(=O)c4ccc(C)cc4)CC3)ccc2[N+](=O)[O-])cc1OC	4%	.	.	.	.
SMILES	HCV inh	Vaccinia mCherry	Vaccinia Venus	HCV inh confirm	HCV cytotox
Cc1cnc(NC(=O)CCCc2nc3ccccc3s2)s1	2.8µM*	.	5.6µM*	16µM*	-35%
CCOC(=O)c1cc(-c2ccco2)nc2c1c(C)nn2CCC#N	?	.	?	?	10%
Cc1ccc2nc(SCC(=O)NCC3Cc4cc(-c5ncccc5C)ccc4O3)[nH]c2c1 (stereo not given)	.	-22%	-17%	.	.
Cc1cc(Oc2ccc(N)cn2)ccc1Cl	?	-9%	-23%	?	49%
CCCSC1=NC2(CCN(C(=O)NC3CCCCC3)CC2)N=C1c1ccc(C)cc1	.	0%	7%	.	.
O=C1S/C(=C/c2ccc(N3CCOCC3)o2)C(=O)N1Cc1c(F)cccc1Cl	?	.	.	13µM*	11%
CCOc1nc(-c2ccccc2O)nc2ccccc12	?	-8%	0%	6.3µM*	0.89µM*
CCOc1ccc(S(=O)(=O)N2CCOCC2)cc1NC(=O)CN1C(=O)NC2(CCCCC2)C1=O	14%	.	.	.	.
COCCCn1c(=O)c2sccc2n2c(CCCC(=O)Nc3cccc(OC)c3)nnc12	.	-11%	-9%	.	.
COc1cc(/C=N\NC(=O)CNC(=O)C(c2ccccc2)c2ccccc2)ccc1O	?	-6%	-17%	.	.
CSc1nc2sc3c(c2c(=O)n1C)CCC(C)C3 (stereo not given)	0%	-24%	-2%	.	.

Screens as filed in PubChem BioAssay.
